High-throughput results: PubChem BioAssay, National Center for Advancing Translational Sciences (NCATS)
DRD3 agonist = activates the human D3 dopamine receptor; P35462; D3R DiscoveRx beta-arrestin cells, luminescence, 90 min; max activation, %; 0.58% of 410,000 active; AID 652048; in the data active means max activation above about 30%
Target sequence (P35462 whole entry, looked up): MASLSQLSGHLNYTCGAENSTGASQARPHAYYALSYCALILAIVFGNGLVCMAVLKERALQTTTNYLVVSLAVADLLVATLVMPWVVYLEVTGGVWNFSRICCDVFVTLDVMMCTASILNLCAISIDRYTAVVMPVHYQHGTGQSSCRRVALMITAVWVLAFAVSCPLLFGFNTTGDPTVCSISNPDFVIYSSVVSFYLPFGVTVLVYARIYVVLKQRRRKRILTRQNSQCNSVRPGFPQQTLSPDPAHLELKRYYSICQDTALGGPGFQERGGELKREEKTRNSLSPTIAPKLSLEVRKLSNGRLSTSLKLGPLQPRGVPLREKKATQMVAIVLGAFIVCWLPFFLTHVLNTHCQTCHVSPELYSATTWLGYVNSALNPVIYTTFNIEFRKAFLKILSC
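Cells at 1500/well, incubated overnight, then treated with pinned compounds (dopamine as control) for 90 min at 37 degrees C. DiscoveRx reagent added for 30 - 60 minutes at room temperature; luminescence read.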
ClpP mod = qHTS Assay for Activators of ClpP; ATP-dependent Clp protease proteolytic subunit (Bacillus subtilis (strain 168)), P80244; purified B. subtilis ClpP, FRET peptide cleavage, 20 min; Potency, µM (doses to about 57.5 µM); 1.9% of 340,000 active; active means well fitted falling curve with a large enough effect; inconclusive means small, poorly fitted or top-dose-only effect; inactive means no such curve, though single readings can be large or run the other way; further: the source files actives as falling curves though it sought activators and does not explain the sign; nearly all actives have a fitted effect of over 65% in size
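Purified B. subtilis ClpP, 10 microg/mL final in Tris/HCl pH8 with KCl, BSA, glycerol and Tween-20, cleaved an Abz/nitrotyrosine-quenched decapeptide. Fluorescence (ex 320, em 430) was read at 0 and 20 min at room temperature. Delta was normalized to 5.8 microM ADEP and DMSO/no-enzyme controls.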
DRD3 antagonist = D3 dopamine receptor (human) antagonism; P35462; D3R cells, DiscoveRx beta-arrestin luminescence, antagonist mode; stronger effect = lower value; max response, negative = inhibition, %; 2.5% of 360,000 active; AID 652054; in the data active means max response below about -50%; inconclusive means no clear call, values can overlap the other calls
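Cells plated overnight at 1500 cells/well, then exposed to library compounds with dopamine controls for 90 minutes at 37 degrees C. DiscoveRx reagent added for 30–60 minutes at room temperature; luminescence read, quantitative HTS format.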
TDP1 cell CPT = DT40-hTDP1 cell growth loss with CPT; Potency, µM (titrated, usually from 46.2 µM), hits mostly inhibitors; chicken DT40 Tdp1-/-;hTDP1 cells + 20 nM CPT, ATP luminescence, 48 h; 12% of 420,000 active; further: nearly all actives have a fitted effect of over 55% in size
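Chicken DT40 Tdp1-/- cells stably complemented with human TDP1 were seeded at 400 cells/well in medium containing 20 nM camptothecin, exposed to pin-transferred compounds, and grown at 37 °C for at least 48 hr. Viability was read as ATP luminescence.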
DT40 TDP1 no CPT = qHTS for Inhibitors of human tyrosyl-DNA phosphodiesterase 1 (TDP1): qHTS in cells in absence of CPT | DT40 Tdp1-/- hTDP1 cells, no CPT, ATP luminescence, 48 h | Potency, µM (doses to about 46.2 µM), usual class: inhibitors | 15% of 420,000 active; further: nearly all actives have a fitted effect of over 55% in size
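Readout: luminescence from CellTiter-Glo after 30 min in the dark at RT. Cells: DT40 Tdp1-/- with stable hTDP1, 400/well. Exposure: compounds alone, ≥48 hr, 37 °C.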
IL1B secr inh = inflammasome signaling inhibition, IL-1 beta readout; THP-1 LPS/ATP IL-1B secretion, AlphaLISA, 16 h; stronger effect = lower value; activity change, % at 57.5 µM; 4.7% of 360,000 active; AID 743279; in the data active means activity change below about -50%; inconclusive means mostly about -30% to -49%
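Secreted IL-1B measured by AlphaLISA bead assay after 16 h compound exposure of THP-1 cells; compounds (final up to 57.5 uM) added 1 h before LPS (250 ng/mL) and ATP (1.25 mM) stimulation; lower signal means less secretion.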
Large screens that a line does not name were inactive. An excerpt weighted towards active compounds, which were near 21% of everything screened. Unless noted, the call rests on the fitted dose curve; in most records, active means well fitted inhibition curve with a large enough effect; inconclusive means small, poorly fitted or top-dose-only effect; inactive means flat fitted curve, though single readings scatter.

Cc1[nH]nc(Nc2ccc(Br)cc2)c1[N+](=O)[O-]	TDP1 cell CPT 20.6µM, DT40 TDP1 no CPT 18.4µM
O=C1NC(=O)[C@@]2(CCOc3ccc(F)cc32)N1	none (no result: ClpP mod, DRD3 antagonist, IL1B secr inh)
Cc1cc(C)cc(SCc2noc(C(=O)NCCN(C)C)c2C(=O)NCCN(C)C)c1	TDP1 cell CPT inconclusive, DT40 TDP1 no CPT 15µM
Cc1ccccc1NC(=S)N(Cc1cccnc1)Cc1ccco1	none
CCOc1cccc(C=Nc2cc(C)cc(C)c2O)c1O	TDP1 cell CPT 14.6µM, DT40 TDP1 no CPT inconclusive
COCCN1C=C2C(=O)C(C)(OC(=O)C3CCCC3)C(=O)C(c3ccccc3)=C2C=C1CCCC(=O)OC (configuration not stated)	TDP1 cell CPT inconclusive
COc1ccc(N(Cc2cccs2)C(=O)c2ccc(C(C)(C)C)cc2)cc1	TDP1 cell CPT inconclusive, DT40 TDP1 no CPT inconclusive (no result: DRD3 antagonist, IL1B secr inh)
CCOC(=O)Cn1c(CN(C)Cc2ccccc2)nc2c1c(=O)n(C)c(=O)n2C	TDP1 cell CPT 9.2µM, DT40 TDP1 no CPT 11.6µM
O=C(NCC1OCCc2ccccc21)c1ccc(NC(=O)c2cccc(Br)c2)cc1 (configuration not stated)	TDP1 cell CPT 7.31µM, DT40 TDP1 no CPT 7.31µM
COc1ccc2c(C(=O)c3ccc(C)cc3)n(CCCC(N)=O)[n+]([O-])c2c1	none
Cc1nc2c(c(=O)n1CCC(C)C)c1nc3ccccc3nc1n2Cc1ccc2c(c1)OCO2	TDP1 cell CPT inconclusive, DT40 TDP1 no CPT inconclusive
CCCCC1Cc2[nH]c(=S)[nH]c(=O)c2C(c2ccc(C(C)C)cc2)O1 (configuration not stated)	TDP1 cell CPT 16.4µM, DT40 TDP1 no CPT 23.1µM
CCn1c(C(C)NC(=O)c2cccc(C)c2)n[nH]c1=S (configuration not stated)	none
CC(OC(=O)c1nc(Cl)ccc1Cl)C(=O)Nc1ccccc1F (configuration not stated)	none (no result: ClpP mod)
CC(=O)NC12CC3CC(C1)CC(C(=O)N1CCN(S(=O)(=O)c4cccc(C(F)(F)F)c4)CC1)(C3)C2	TDP1 cell CPT 7.31µM, DT40 TDP1 no CPT inconclusive
O=C1[C@@H]2Cc3ccccc3CN2C(=O)N1c1cccc(F)c1	DRD3 agonist 37
COc1ccc(C)cc1NC(=O)C1CCCN(c2ncnc3onc(C)c23)C1 (configuration not stated)	TDP1 cell CPT inconclusive, DT40 TDP1 no CPT 16.4µM (no result: DRD3 antagonist, IL1B secr inh)
Cc1cccc(NC(=O)c2ccc3[nH]c(C)cc(=O)c3c2)c1	none (no result: DRD3 antagonist, IL1B secr inh)
CC(=O)c1ccc(NC(=O)CSc2nc(Nc3ccccc3)nc(N3CCOCC3)n2)cc1	TDP1 cell CPT inconclusive, DT40 TDP1 no CPT inconclusive
O=C(NC1CCCCC1)N1CCN(c2nc(-c3ccccc3)cs2)CC1	TDP1 cell CPT inconclusive, DT40 TDP1 no CPT 26µM, IL1B secr inh -64
CN(CCO)S(=O)(=O)c1ccc2c(c1)C(=NNC(N)=O)c1cc(S(=O)(=O)N(C)CCO)ccc1-2	none
Cc1sc2ncnc(SCC(=O)NC(C)C(C)C)c2c1C (configuration not stated)	TDP1 cell CPT 16.4µM, DT40 TDP1 no CPT 16.4µM
COc1ccc2nc(Nc3nc(CSc4nc5ccccc5[nH]4)cc(=O)[nH]3)nc(C)c2c1	TDP1 cell CPT 4.6µM, DT40 TDP1 no CPT 4.1µM, IL1B secr inh -95
CC(C)(C)n1ncc2c(=O)n(Cc3ccc(Cl)c(Cl)c3)cnc21	none (no result: ClpP mod)
CCOc1cccc(CN2CCCC(N3CCN(c4cccc(Cl)c4)CC3)C2)c1O (configuration not stated)	DT40 TDP1 no CPT inconclusive, IL1B secr inh -72 (no result: ClpP mod)
